{"source": "paper PMC4336329", "about": "(PLoS ONE, 2015)", "note": "The campaign covered roughly 310,000 compounds. About 2,200 (0.71%) showed an effect of 50% or more. Effects have a minus sign here. What follows is part of a selection rich in strong results, with near analogues and random picks from the rest."}
{"molecular_target": "human ether-à-go-go-related gene (hERG) potassium channel (human, UniProt Q12809)", "sequence (Q12809 whole entry, looked up)": "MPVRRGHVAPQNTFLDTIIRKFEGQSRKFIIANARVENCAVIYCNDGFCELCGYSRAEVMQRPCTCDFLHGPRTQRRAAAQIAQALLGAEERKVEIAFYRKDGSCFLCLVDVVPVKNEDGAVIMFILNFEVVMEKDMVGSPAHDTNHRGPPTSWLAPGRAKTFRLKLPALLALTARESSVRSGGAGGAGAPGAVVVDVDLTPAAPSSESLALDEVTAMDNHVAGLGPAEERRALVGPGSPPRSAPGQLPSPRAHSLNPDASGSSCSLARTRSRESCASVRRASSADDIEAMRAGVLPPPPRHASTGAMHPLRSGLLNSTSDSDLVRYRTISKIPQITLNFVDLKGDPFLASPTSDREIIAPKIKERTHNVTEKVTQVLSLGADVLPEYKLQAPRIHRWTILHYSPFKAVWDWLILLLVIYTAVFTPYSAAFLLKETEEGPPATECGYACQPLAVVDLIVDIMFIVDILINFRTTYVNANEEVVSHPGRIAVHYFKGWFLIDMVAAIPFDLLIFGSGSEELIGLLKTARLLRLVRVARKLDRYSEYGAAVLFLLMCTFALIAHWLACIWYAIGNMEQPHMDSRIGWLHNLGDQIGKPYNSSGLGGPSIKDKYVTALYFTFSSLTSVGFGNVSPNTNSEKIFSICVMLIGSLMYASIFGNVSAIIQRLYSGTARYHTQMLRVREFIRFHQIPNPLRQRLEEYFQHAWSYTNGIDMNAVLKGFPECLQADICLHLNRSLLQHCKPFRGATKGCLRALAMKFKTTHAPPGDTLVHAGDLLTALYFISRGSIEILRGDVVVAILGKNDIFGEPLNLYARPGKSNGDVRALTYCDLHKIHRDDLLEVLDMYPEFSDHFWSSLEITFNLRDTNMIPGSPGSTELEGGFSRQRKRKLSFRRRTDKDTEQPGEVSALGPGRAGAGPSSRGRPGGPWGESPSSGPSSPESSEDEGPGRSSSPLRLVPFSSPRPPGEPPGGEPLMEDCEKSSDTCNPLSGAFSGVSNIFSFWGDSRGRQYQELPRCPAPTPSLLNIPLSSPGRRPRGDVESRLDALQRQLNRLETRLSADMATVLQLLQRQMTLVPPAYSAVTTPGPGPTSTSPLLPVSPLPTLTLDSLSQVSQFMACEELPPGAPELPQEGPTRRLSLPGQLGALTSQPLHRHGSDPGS", "assay": "primary screen, population patch clamp on CHO cells stably expressing hERG; higher = less effect of the substance", "experimental": "Briefly, Chinese hamster ovary (CHO) cells stably expressing the hERG channel were dislodged from tissue culture flasks and dispensed into PPC plates. […] During the recording, background leak currents were estimated by a 100 ms step to -80 mV from an initial holding potential of -70 mV and subtracted from the subsequent current measurement. The campaign was conducted in two phases using slight differences in recording protocol. In the first phase, the initial voltage pulse used a 100 ms step to -30 mV from a holding potential of -70 mV, a 2 s conditioning step to +25 mV, and a 2 s test step to -30 mV. During the second phase of the screen, the potential during the conditioning step was raised to +45 mV. In both phases of the campaign, a secondary voltage pulse was applied using the same parameters as the second phase initial pulse. The initial and secondary pulses were applied in the absence of compound, and upon application of 1 μM and 10 μM test concentrations. Small molecule effects on hERG current density were quantified by […].", "units": {"hERG current change (%, negative = inhibition) at 1uM": "%"}}
{"smiles": "COC(CNC(=O)c1ccc2c(c1)ncn2-c1ccc(F)c(F)c1)OC", "hERG current change (%, negative = inhibition) at 1uM": -5.49}
{"smiles": "CC1CCCC(N2CCN(C(=O)c3ccc([N+](=O)[O-])cc3)CC2)C1.O=C(O)C(=O)O", "note": "(stereo not drawn)", "hERG current change (%, negative = inhibition) at 1uM": -67.3}
{"smiles": "COc1ccc(OCC(O)CNCCNc2nccc(C(F)(F)F)n2)cc1", "note": "(stereo not drawn)", "hERG current change (%, negative = inhibition) at 1uM": -6.87}
{"smiles": "CN(CC#CCC(c1ccccc1)c1ccccc1)C(C)(C)C.Cl", "hERG current change (%, negative = inhibition) at 1uM": -56.4}
{"smiles": "c1ccc(Nc2nn[nH]n2)cc1", "hERG current change (%, negative = inhibition) at 1uM": 10.1}
{"smiles": "COc1ccc(CNC(=O)COC(=O)CN2C(=O)C(C)Oc3ccc(C)cc32)cc1", "note": "(stereo not drawn)", "hERG current change (%, negative = inhibition) at 1uM": 9.75}
{"smiles": "N=c1c2c(ncn1CCCO)Oc1c(ccc3ccccc13)C2c1ccccc1", "note": "(stereo not drawn)", "hERG current change (%, negative = inhibition) at 1uM": -20.5}
{"smiles": "COc1ccc(/C=N/NC(=O)c2ccc(F)cc2)cc1CN1CCc2cc(OC)c(OC)cc2C1C", "note": "(stereo not drawn)", "hERG current change (%, negative = inhibition) at 1uM": -99.1}
{"smiles": "COc1ccc(NC(=O)CSc2nnc(-c3ccoc3C)n2CCc2ccccc2)cc1", "hERG current change (%, negative = inhibition) at 1uM": 1.36}
{"smiles": "CCCCn1cnc2c(c(-c3ccccc3)c(-c3ccccc3)n2Cc2ccco2)c1=N", "hERG current change (%, negative = inhibition) at 1uM": -45.6}
{"smiles": "Cn1c(=O)n(C)c2cc(N3CCCC3)c(NC(=O)c3cccc(F)c3)cc21", "hERG current change (%, negative = inhibition) at 1uM": 10.3}
{"smiles": "CCc1nnc(NC(=O)C2CCCN2C(=O)Nc2ccc(C)cc2)s1", "note": "(stereo not drawn)", "hERG current change (%, negative = inhibition) at 1uM": 8.89}
{"smiles": "COc1ccccc1/C=C/C=N/NC(=O)c1cccs1", "hERG current change (%, negative = inhibition) at 1uM": 16.1}
{"smiles": "COc1ccc(N2CCN(CCCNC(=O)Nc3ccccc3)CC2)cc1", "hERG current change (%, negative = inhibition) at 1uM": -50.5}
{"smiles": "COC(=O)CSc1ccc(C#N)c(SCC(=O)OC)c1", "hERG current change (%, negative = inhibition) at 1uM": 12.6}
{"smiles": "COc1cccc(Nc2cc(C)nc3ccccc23)c1", "hERG current change (%, negative = inhibition) at 1uM": -65.2}
{"smiles": "COc1ccc(N(C(=O)c2cnsn2)C(C(=O)NC2CCCCC2)c2ccncc2)cc1", "note": "(stereo not drawn)", "hERG current change (%, negative = inhibition) at 1uM": 7.11}
{"smiles": "CSc1nnc(-c2ccc(O)cc2)n1C", "hERG current change (%, negative = inhibition) at 1uM": -1.62}
{"smiles": "CCCCNC(=O)CCCn1c(=S)[nH]c2cc3c(cc2c1=O)OCO3", "hERG current change (%, negative = inhibition) at 1uM": 19.2}
{"smiles": "CCOC(=O)C1(CCOc2ccccc2)CCN(Cc2cc(OC)ccc2OC)CC1", "hERG current change (%, negative = inhibition) at 1uM": -60.1}
{"smiles": "O=c1[nH]c2cc3c(cc2cc1CN(Cc1ccco1)C(=S)NCC1CCCO1)OCCO3", "note": "(stereo not drawn)", "hERG current change (%, negative = inhibition) at 1uM": 15.1}
{"smiles": "O=C(Nc1ccccc1Cl)c1ccc(S(=O)(=O)NCC2CCCO2)cc1", "note": "(stereo not drawn)", "hERG current change (%, negative = inhibition) at 1uM": -7.62}
{"smiles": "COc1ccc(OC)c(NC(=O)c2cccc(N3C(=O)C4C5CCC(C5)C4C3=O)c2)c1", "note": "(stereo not drawn)", "hERG current change (%, negative = inhibition) at 1uM": 2.22}
{"smiles": "O=C(O)Cn1c(=O)c2c3c(sc2n(Cc2ccc(Cl)cc2Cl)c1=O)CCCC3", "hERG current change (%, negative = inhibition) at 1uM": 6.14}
{"smiles": "COCCNS(=O)(=O)c1ccc(C2CNC(=O)C2)cc1", "note": "(stereo not drawn)", "hERG current change (%, negative = inhibition) at 1uM": 11.3}
{"smiles": "COc1ccc(C(=O)N/C(=C\\c2ccccc2)C(=O)NC(CC(C)C)C(=O)O)cc1", "note": "(stereo not drawn)", "hERG current change (%, negative = inhibition) at 1uM": 21.4}
{"smiles": "Cn1c(N)c(C(=O)COC(=O)c2ccccc2NCc2ccco2)c(=O)n(C)c1=O", "hERG current change (%, negative = inhibition) at 1uM": 9.3}
{"smiles": "O=C(O)C(C(O)c1ccc([N+](=O)[O-])cc1)[n+]1ccccc1.[Br-]", "note": "(stereo not drawn)", "hERG current change (%, negative = inhibition) at 1uM": 18.1}
{"smiles": "O=C(NCc1ccc2c(c1)OCO2)c1ccc(S(=O)(=O)C(F)F)cc1", "hERG current change (%, negative = inhibition) at 1uM": -0.408}
{"smiles": "FC(F)(F)c1ccc(-c2noc(CN3CCCN(C4CCCCC4)CC3)n2)cc1", "hERG current change (%, negative = inhibition) at 1uM": -75.3}
{"smiles": "COc1ccc2cc(C(=O)C3CCCN(Cc4cccc(C)n4)C3)ccc2c1", "note": "(stereo not drawn)", "hERG current change (%, negative = inhibition) at 1uM": 11.2}
{"smiles": "CC1CCC(C(C)C)C(OC(=O)COC(=O)c2cccn2C)C1", "note": "(stereo not drawn)", "hERG current change (%, negative = inhibition) at 1uM": 17.6}
{"smiles": "CCOC(=O)CC1Sc2ccccc2NC1=O", "note": "(stereo not drawn)", "hERG current change (%, negative = inhibition) at 1uM": -7.75}
{"smiles": "COc1cc(OC)cc(C(=O)Nc2cccc3cccnc23)c1", "hERG current change (%, negative = inhibition) at 1uM": 19.3}
{"smiles": "CC(OC(=O)CCC1CCCCC1)C(=O)Nc1ccc(S(N)(=O)=O)cc1", "note": "(stereo not drawn)", "hERG current change (%, negative = inhibition) at 1uM": 9.83}
{"smiles": "CC(=O)NC(=S)Nc1ccccc1N1CCN(C(=O)c2ccccc2)CC1", "hERG current change (%, negative = inhibition) at 1uM": 10.6}
{"smiles": "C[C@H](NC(=O)c1nc[nH]c1C(=O)N[C@@H](Cc1ccccc1)C(=O)OCc1ccccc1)C(=O)OC(C)(C)C", "hERG current change (%, negative = inhibition) at 1uM": 10.7}
{"smiles": "CC(=O)NC1CC2CCCC(C1)N2Cc1ccc(C)cc1", "note": "(stereo not drawn)", "hERG current change (%, negative = inhibition) at 1uM": -10.4}
{"smiles": "CC(C)(C)c1ccc(C(=O)C2CCCN(C3CCC3)C2)cc1", "note": "(stereo not drawn)", "hERG current change (%, negative = inhibition) at 1uM": 10.7}
{"smiles": "CCc1ccccc1NC(=O)/C(=C/c1ccccc1)c1ccccc1", "hERG current change (%, negative = inhibition) at 1uM": -4.2}
{"smiles": "O=S(=O)(c1ccccc1OC(F)(F)F)N1CCN(c2ccnc3cc(Cl)ccc23)CC1", "hERG current change (%, negative = inhibition) at 1uM": 9.89}
{"smiles": "Cc1ccc2nc3c(cc(C(=O)NCCc4ccccc4)c(=N)n3CCCN3CCOCC3)c(=O)n2c1", "hERG current change (%, negative = inhibition) at 1uM": -77.5}
